Experimental data from PubChem BioAssay.
For some assays here: Measured potencies and affinities stand elsewhere. Activity calls are given as the source filed them.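 Rule for the calls, unless noted: active = primary screen hit whose calcium fluorescence ratio, in both repeats, exceeds the weak agonist control mean by 3 SD; inactive = the rest.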

Assays:
[1] = test system: TRPC4 beta (transient receptor potential cation channel C4), mouse; assay: TRPC4 cation channel opening, retest – cell-based, Fluo4 calcium, HEK293 TRPC4beta/mu-opioid, duplicates, 10 µM, confirmation (AID 2426;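 active = fluorescence ratio normalized to control raised more than 50% in primary screen plus both repeat runs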;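 for activation: percent rise of integrated ratio over buffer wells lacking compound which define 0%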); conditions: Fluo4 calcium fluorescence, at 10 µM; stronger effect = higher value
[2] = test system: transient receptor potential cation channel C4 beta (TRPC4), mouse; assay: TRPC4 cation channel opening, second retest – cell-based, second round, Fluo4, HEK293 TRPC4beta/mu-opioid, 1 µM, confirmation (AID 2461;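 active = primary screen active and over 50% activation in each of two duplicate runs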;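 for activation: 0% = wells without test compound as baseline of integrated fluorescence ratio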); conditions: Fluo4 calcium fluorescence, at 1 µM; stronger effect = higher value
[3] = test system: TRPC4 (transient receptor potential cation channel C4 beta), mouse; assay: potentiation of DAMGO EC20 TRPC4 response – cell-based, second round, Fluo-4, HEK293 TRPC4beta/mu-opioid, 1 µM, confirmation (AID 2554;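 active = primary screen hit whose fluorescence ratio, in both repeats, exceeds the weak agonist control mean by 3 SD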); conditions: DAMGO EC20, Fluo-4 calcium flux, at 1 µM; stronger effect = higher value
[4] = test system: TRPC4 beta (transient receptor potential cation channel C4), mouse; assay: potentiation of DAMGO EC20 TRPC4 response – cell-based, Fluo-4, HEK293 TRPC4beta/mu-opioid, confirmation (AID 2555); conditions: DAMGO EC20, Fluo-4 calcium flux, at 10 µM; stronger effect = higher value
[5] = biological target: Short transient receptor potential channel 4 (Mus musculus) (UniProt Q9QUQ5); assay: blockers of DAMGO-evoked TRPC4 calcium flux – cell-based, Fluo4, HEK293 TRPC4beta/mu-opioid, confirmation (AID 2636;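 active = calcium signal cut by more than 3 SD below the full-agonist control yet still positive, in both repeats and the earlier primary screen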); conditions: at 10 µM; stronger effect = higher value
Short transient receptor potential channel 4 (Mus musculus), sequence (Q9QUQ5 whole entry, looked up): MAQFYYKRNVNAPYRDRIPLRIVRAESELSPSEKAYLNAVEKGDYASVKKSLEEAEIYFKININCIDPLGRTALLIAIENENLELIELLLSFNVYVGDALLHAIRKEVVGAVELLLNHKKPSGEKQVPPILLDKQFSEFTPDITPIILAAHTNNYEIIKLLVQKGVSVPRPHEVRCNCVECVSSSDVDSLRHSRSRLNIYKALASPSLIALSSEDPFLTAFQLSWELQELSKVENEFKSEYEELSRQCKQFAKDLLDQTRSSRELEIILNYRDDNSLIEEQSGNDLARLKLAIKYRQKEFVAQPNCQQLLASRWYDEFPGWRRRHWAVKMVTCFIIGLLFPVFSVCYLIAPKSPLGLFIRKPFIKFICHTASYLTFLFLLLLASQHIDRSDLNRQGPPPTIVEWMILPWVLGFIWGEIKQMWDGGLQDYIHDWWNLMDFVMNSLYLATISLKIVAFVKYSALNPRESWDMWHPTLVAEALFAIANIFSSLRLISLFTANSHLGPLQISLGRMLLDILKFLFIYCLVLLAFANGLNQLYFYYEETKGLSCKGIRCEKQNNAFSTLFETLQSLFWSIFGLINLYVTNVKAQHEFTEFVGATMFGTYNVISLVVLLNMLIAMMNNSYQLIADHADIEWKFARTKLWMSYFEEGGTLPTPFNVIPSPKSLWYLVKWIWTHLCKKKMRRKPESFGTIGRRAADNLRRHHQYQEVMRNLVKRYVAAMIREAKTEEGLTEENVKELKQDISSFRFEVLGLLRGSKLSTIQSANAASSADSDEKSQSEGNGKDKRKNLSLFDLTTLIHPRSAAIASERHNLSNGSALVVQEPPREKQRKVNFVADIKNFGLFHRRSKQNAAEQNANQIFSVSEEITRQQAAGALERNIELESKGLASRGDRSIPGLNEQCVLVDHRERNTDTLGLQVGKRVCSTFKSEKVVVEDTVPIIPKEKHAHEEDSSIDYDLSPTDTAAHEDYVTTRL

[6] = biological target: Short transient receptor potential channel 4 (Mus musculus) (UniProt Q9QUQ5); assay: blockers of DAMGO-evoked TRPC4 calcium flux – cell-based, second round, Fluo4, HEK293 TRPC4beta/mu-opioid, 1 µM, confirmation (AID 2637;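 active = calcium signal ratio cut to more than 3 SD under the fully stimulated control mean yet still positive, in both repeats and the primary screen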); conditions: at 1 µM; stronger effect = higher value
[7] = biological target: Short transient receptor potential channel 4 (Mus musculus) (UniProt Q9QUQ5); assay: potentiation of DAMGO-evoked TRPC4 calcium signal – cell-based, HEK293 TRPC4/mu-opioid, Fluo-4 calcium, EC20 DAMGO, dose response (AID 434941;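 active = earlier screen potentiator hit that boosts the TRPC4 ion channel at some dose, with a dose response; inactive = no potentiation, no dose response, or not a prior hit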;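 note: calcium entry triggered by an EC20 dose of DAMGO at the co-expressed mu-opioid receptor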)
[8] = biological target: Short transient receptor potential channel 4 (Mus musculus) (UniProt Q9QUQ5); assay: block of DAMGO-driven TRPC4 calcium entry – cell-based, HEK293 TRPC4/mu-opioid, Fluo-4 calcium, dose response (AID 434942;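 active = primary screen inhibitor hit that blocks the TRPC4 channel at some tested dose, yielding a dose curve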)
[9] = biological target: Short transient receptor potential channel 6 (Mus musculus) (UniProt Q61143); assay: TRPC6 blockade by TRPC4 inhibitor hits – cell-based, HEK293, membrane potential dye, duplicate, selectivity assay for TRPC4 inhibitor project, confirmation (AID 434948;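 active = active in primary screen and both duplicates, each dropping signal beyond three positive-control SD with fluorescence still positive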); conditions: HEK293 TRPC6, membrane potential dye fluorescence, at 10 µM, stimulated with maximal-effect acetylcholine; stronger effect = higher value
Short transient receptor potential channel 6 (Mus musculus), sequence (Q61143 whole entry, looked up): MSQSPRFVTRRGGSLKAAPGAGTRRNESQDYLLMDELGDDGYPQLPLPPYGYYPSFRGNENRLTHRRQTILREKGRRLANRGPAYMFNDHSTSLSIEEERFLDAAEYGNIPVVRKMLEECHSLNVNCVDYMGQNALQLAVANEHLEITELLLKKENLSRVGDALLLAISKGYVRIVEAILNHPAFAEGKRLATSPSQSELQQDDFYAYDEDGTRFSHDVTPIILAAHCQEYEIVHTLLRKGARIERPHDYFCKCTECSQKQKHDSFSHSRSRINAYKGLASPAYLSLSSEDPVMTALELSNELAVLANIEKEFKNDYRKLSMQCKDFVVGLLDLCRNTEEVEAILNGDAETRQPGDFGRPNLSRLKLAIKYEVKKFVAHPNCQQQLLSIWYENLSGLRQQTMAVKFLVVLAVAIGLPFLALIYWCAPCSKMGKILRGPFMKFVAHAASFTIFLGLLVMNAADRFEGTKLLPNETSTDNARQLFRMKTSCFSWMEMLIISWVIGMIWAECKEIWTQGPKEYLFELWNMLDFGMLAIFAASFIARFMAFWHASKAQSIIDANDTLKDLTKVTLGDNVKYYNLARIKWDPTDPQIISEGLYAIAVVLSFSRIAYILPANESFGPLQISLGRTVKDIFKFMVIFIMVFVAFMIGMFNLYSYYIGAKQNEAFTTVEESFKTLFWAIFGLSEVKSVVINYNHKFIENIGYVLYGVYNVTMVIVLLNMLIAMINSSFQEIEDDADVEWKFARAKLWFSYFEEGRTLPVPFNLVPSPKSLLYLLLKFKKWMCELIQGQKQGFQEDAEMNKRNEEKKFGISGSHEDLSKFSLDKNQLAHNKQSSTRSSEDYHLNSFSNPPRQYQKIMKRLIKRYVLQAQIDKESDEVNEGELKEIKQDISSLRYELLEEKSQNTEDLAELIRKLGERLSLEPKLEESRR

[10] = biological target: Short transient receptor potential channel 6 (Mus musculus) (UniProt Q61143); assay: TRPC6 opening by TRPC4 activator hits – cell-based, HEK293, membrane potential dye, duplicate, selectivity assay for TRPC4 activator project, confirmation (AID 434950;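 active = membrane potential signal rise above negative control mean plus 3 SD in both duplicates, also active in the earlier TRPC4 screen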;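 for activation: 0% = buffer only wells and 100% = acetylcholine maximal-effect wells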); conditions: HEK293 TRPC6, membrane potential fluorescence, at 10 µM; activation: stronger effect = higher value; outcome: activation
[11] = biological target: Short transient receptor potential channel 6 (Mus musculus) (UniProt Q61143); assay: positive modulators of mouse TRPC6 channel – HEK293 cells, membrane potential dye, duplicate, selectivity assay for TRPC4 potentiator project, confirmation (AID 434952;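 active = compound raising the membrane signal above positive-control mean plus 3 SD in both repeats, and a primary screen hit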); conditions: HEK293 TRPC6, membrane potential dye fluorescence, at 10 µM, maximal acetylcholine added after compound; stronger effect = higher value
[12] = biological target: Short transient receptor potential channel 4 (Mus musculus) (UniProt Q9QUQ5); assay: calcium flux activators in TRPC4/5HT1a cells, counter-screen for TRPC4 activator project, cell-based, second counter screen, HEK293 TRPC4/5HT1a, Fluo-4 (AID 434977;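 active = calcium signal rise above buffer-control mean plus 5 SD in both duplicates, and also a hit in the primary screen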;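 for activation: plate controls were assay buffer for no effect and maximal serotonin response for full effect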); conditions: Fluo-4 calcium flux, at 10 µM; stronger effect = higher value
[13] = serotonin-gated TRPC4 signal block – cell-based, second counter screen, HEK293 TRPC4/5HT1a, Fluo-4, counter-screen for TRPC4 inhibitor project, confirmation (AID 434978;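 active = primary screen active whose calcium signal fell more than 3 SD beyond the full-serotonin control mean in both duplicate plates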;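 note: serotonin given first at submaximal then at maximal dose after compound preincubation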); conditions: Fluo-4 calcium flux, at 10 µM, serotonin added to trigger calcium flux; stronger effect = higher value
[14] = test system: TRPC4 (mouse), co-expressed with 5HT1a in HEK293; assay: enhancement of serotonin-evoked TRPC4 response – cell-based, second counter screen, HEK293 TRPC4/5HT1a, Fluo-4, counter-screen for TRPC4 potentiator project, confirmation (AID 434979;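 active = signal rise over 3 SD above mean of control wells given weak agonist, in both repeats and first screen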); conditions: Fluo-4 calcium flux, at 10 µM, serotonin added at its EC20 dose; stronger effect = higher value
[15] = nonspecific calcium rise without TRPC4 – cell-based, HEK293 mu-opioid receptor line, counter-screen for TRPC4 activator project, confirmation (AID 449723;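 active = hit in primary screen, with calcium signal over 5 SD above buffer well mean in both duplicates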;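 note: counter screen cells carry the mu-opioid receptor alone and lack TRPC4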); conditions: HEK293 mu-opioid cells, Fluo-4 calcium fluorescence, at 10 µM; stronger effect = higher value
[16] = nonspecific potentiation of DAMGO calcium response – cell-based, HEK293 mu-opioid receptor line, counter-screen for TRPC4 allosteric potentiator project, confirmation (AID 449724;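 active = calcium signal rise more than 3 SD above the low-dose agonist control mean, in both duplicate plates and the primary screen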); conditions: HEK293 mu-opioid receptor cells, Fluo-4 calcium flux, at 10 µM, compound added before EC20 DAMGO stimulus; stronger effect = higher value

COc1ccccc1C(=O)NNC(=S)NC(=O)c1cccs1
inactive: outcome [2] | outcome [3] | outcome [4] | outcome [5] | outcome [6] | outcome [7] | outcome [8] | outcome [9] | outcome [10] | outcome [11] | outcome [13] | outcome [14] | outcome [16]
active: activation [1] 74% | activation [12] 59.6% | activation [15] 13.9%

CCOC(=O)C1(CCCc2ccccc2)CCN(Cc2cn(CC)nc2C)CC1
inactive: outcome [3] | outcome [4] | outcome [5] | outcome [6] | outcome [7] | outcome [8] | outcome [9] | outcome [11] | outcome [12] | outcome [13] | outcome [14] | outcome [15] | outcome [16]
active: activation [1] 153% | activation [2] 76% | activation [10] 84%

O=C(COc1ccc(Br)cc1CNC1CCCC1)Nc1ccccc1
active: activation [1] 175% | activation [10] 29.5%
inactive: outcome [2] | outcome [3] | outcome [4] | outcome [5] | outcome [6] | outcome [7] | outcome [8] | outcome [9] | outcome [11] | outcome [12] | outcome [13] | outcome [14] | outcome [15] | outcome [16]

Cc1ccc(C)c(S(=O)(=O)N2CCN(C(=O)CCc3nc4ccccc4c(=O)[nH]3)CC2)c1
inactive: outcome [2] | outcome [3] | outcome [4] | outcome [5] | outcome [6] | outcome [7] | outcome [8] | outcome [9] | outcome [11] | outcome [13] | outcome [14] | outcome [15] | outcome [16]
active: activation [1] 153% | activation [10] 39% | activation [12] 25.2%

CC1(c2ccc(Cl)cc2Cl)OCC(Cn2ccnc2)O1 (centres undefined)
active: activation [1] 89% | activation [10] 48.5% | activation [12] 19.9%
inactive: outcome [2] | outcome [3] | outcome [4] | outcome [5] | outcome [6] | outcome [7] | outcome [8] | outcome [9] | outcome [11] | outcome [13] | outcome [14] | outcome [15] | outcome [16]

CNCCCOc1ccc2c(c1)CCC2
active: activation [1] 75% | potentiation [3] 24% | potentiation [4] 29% | activation [10] 57% | activation [12] 16.2%
inactive: outcome [2] | outcome [5] | outcome [6] | outcome [7] | outcome [8] | outcome [9] | outcome [11] | outcome [13] | outcome [14] | outcome [15] | outcome [16]

CCOC(=O)C1(CC2CCCCO2)CCN(Cc2c(C)cc(C)cc2-n2cccn2)CC1 (centres undefined)
inactive: outcome [3] | outcome [4] | outcome [5] | outcome [6] | outcome [7] | outcome [8] | outcome [9] | outcome [11] | outcome [12] | outcome [13] | outcome [14] | outcome [15] | outcome [16]
active: activation [1] 75% | activation [2] 103% | activation [10] 62.5%

CN(CCOc1ccc(Cl)cc1)CC(O)c1ccccc1 (centres undefined)
active: activation [1] 76% | activation [10] 52.5% | activation [12] 13.9%
inactive: outcome [2] | outcome [3] | outcome [4] | outcome [5] | outcome [6] | outcome [7] | outcome [8] | outcome [9] | outcome [11] | outcome [13] | outcome [14] | outcome [15] | outcome [16]

O=C(c1cccs1)N1CCN(c2ncc(Br)cn2)CC1
inactive: outcome [3] | outcome [4] | outcome [5] | outcome [6] | outcome [7] | outcome [8] | outcome [9] | outcome [11] | outcome [13] | outcome [14] | outcome [15] | outcome [16]
active: activation [1] 215% | activation [2] 91% | activation [10] 35.5% | activation [12] 79.8%

Cc1cccc(C)c1OCC(O)CN (centres undefined)
inactive: outcome [2] | outcome [3] | outcome [4] | outcome [5] | outcome [6] | outcome [7] | outcome [8] | outcome [9] | outcome [11] | outcome [13] | outcome [14] | outcome [15] | outcome [16]
active: activation [1] 90% | activation [10] 30.5% | activation [12] 20.1%

Clc1ccc(OCCNCCc2ccccc2)cc1
active: activation [10] 53% | activation [12] 24.4%
inactive: outcome [1] | outcome [2] | outcome [3] | outcome [4] | outcome [5] | outcome [6] | outcome [7] | outcome [8] | outcome [9] | outcome [11] | outcome [13] | outcome [14] | outcome [15] | outcome [16]

O=C(NNC(=S)NC(=O)C12CC3CC(CC(C3)C1)C2)c1ccncc1
active: activation [1] 192% | activation [12] 126% | activation [15] 44.2%
inactive: outcome [2] | outcome [3] | outcome [4] | outcome [5] | outcome [6] | outcome [7] | outcome [8] | outcome [9] | outcome [10] | outcome [11] | outcome [13] | outcome [14] | outcome [16]

Cc1cc(C)c(C)c(OCCCN(C)C)c1
active: activation [1] 152% | activation [2] 95% | activation [10] 67.5% | activation [12] 47.6% | potentiation [14] 15.7%
inactive: outcome [3] | outcome [4] | outcome [5] | outcome [6] | outcome [7] | outcome [8] | outcome [9] | outcome [11] | outcome [13] | outcome [15] | outcome [16]

CCn1c(N2CCN(C(=O)Nc3ccc(F)cc3)CC2)nc2ccccc21
active: activation [1] 119% | activation [10] 41% | activation [12] 28.1%
inactive: outcome [2] | outcome [3] | outcome [4] | outcome [5] | outcome [6] | outcome [7] | outcome [8] | outcome [9] | outcome [11] | outcome [13] | outcome [14] | outcome [15] | outcome [16]
